Results taken from PubChem BioAssay AID1076 (NMMLSC, 2008).
Activity calls are given as the source filed them.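 The calls were made as follows: active = cell event count below 40, meaning activity score above 60 where score is 100 minus count; inactive = the rest.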

Test: cytotoxicity in LNCaP prostate cells – cell-based, cell event count, single point, cytotoxicity control for prostate differentiation activator project, confirmation (AID 1076);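 also: counts scatter-gated live cells after medium removal discards detached dead cells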
Details: LNCaP cell loss, flow cytometry event count, 4 d; at 100 µM; stronger effect = lower value

Row | Compound | cell event count
1 | O=S1(=O)C=C(Sc2nc3ccccc3s2)c2ccccc21 | 39 (active)
2 | Cc1ccccc1-c1nc(CN2CCC(C(=O)NCCCN3CCCC3)CC2)c(C)o1 | 20 (inactive)
3 | CN1CCN(CC(=O)Nc2ccc(Cl)cc2Cl)CC1 | 117 (inactive)
4 | O=C(Cc1coc(-c2ccc(F)cc2)n1)N1CCOCC1 | 217 (inactive)
5 | CCC(C)NC(=O)c1cn(C)c(=O)c2cc(OC)c(OC)cc12 (stereo unspecified) | 386 (inactive)
6 | COc1cc2c(C(=O)NCCCN3CCN(c4cccc(Cl)c4)CC3)cn(C)c(=O)c2cc1OC | 15 (inactive)
7 | c1ccc(N2CCN(c3nnc(Cc4cccnc4)c4ccccc34)CC2)nc1 | 40 (inactive)
8 | COc1ccc(NC(=O)NCCCN2CCN(c3cc(C)ccc3C)CC2)cc1 | 1 (inactive)
9 | O=C(Cn1cc2c(n1)CCCC2)NCCCN1CCN(c2ccccc2F)CC1 | 94 (inactive)
10 | CCc1ccc(-c2nc(CN3CCCC(C(=O)O)C3)c(C)o2)cc1 (stereo unspecified) | 153 (inactive)
11 | Cc1ccc(C)c(N2CCN(C(=O)CCNC(=O)Cn3ccc4ccccc4c3=O)CC2)c1 | 76 (inactive)
12 | COc1ccc(/C=N/c2nc3ccccc3n2C)cc1OC | 90 (inactive)
13 | Cn1c(=O)cc(SCC(=O)NCCCN2CCN(c3ccccc3F)CC2)c2ccccc21 | 166 (inactive)
14 | COC(=O)c1ccccc1S(=O)(=O)N(Cc1cc2cc3c(cc2[nH]c1=O)OCO3)C1CCCCC1 | 8 (inactive)
15 | COc1ccc(N2CCN(CCCNC(=O)C3CCCN(S(=O)(=O)c4cnc[nH]4)C3)CC2)cc1 (stereo unspecified) | 31 (inactive)
16 | CN(C(=O)c1ccccn1)c1nnc(-c2cccnc2)s1 | 168 (inactive)
17 | COc1ccc(Cc2n[nH]c(=O)c3ccccc23)cc1OC | 207 (inactive)
18 | Cc1ccc(Oc2ccc(S(=O)(=O)N3CCOCC3)cc2C(N)=O)c(-n2nc3ccccc3n2)c1 | 5 (inactive)
19 | Cc1oc(-c2cccc(Cl)c2)nc1CN1CCCC(C(=O)NCc2ccco2)C1 (stereo unspecified) | 10 (inactive)

Row | Compound | cell event count
20 | O=C(NCCCN1CCN(c2cccc(Cl)c2)CC1)C1CCC(=O)N1Cc1ccccc1Cl (stereo unspecified) | 12 (inactive)
21 | CCN1CCN(CCNC(=O)C2CCN(Cc3nc(-c4ccc(Cl)cc4)oc3C)CC2)CC1 | 38 (inactive)
22 | Cc1ccc(NC(=O)N2CCCN(Cc3ccc(F)cc3)C2)cc1C | 13 (inactive)
23 | O=C(O)C1CCCCC1C(=O)Nc1cnn(Cc2ccccc2)c1 (stereo unspecified) | 42 (inactive)
24 | O=C(CCCCCn1c(=O)[nH]c2ccccc2c1=O)NCCCN1CCN(c2ccccc2F)CC1 | 18 (inactive)
25 | N#CC1=C(N)OC2=C(C(=O)CCC2)C1c1ccc(OC(=O)N2CCOCC2)cc1 (stereo unspecified) | 293 (inactive)
26 | O=C(NCC(c1cccnc1)N1CCOCC1)c1cccc(Cl)c1 (stereo unspecified) | 175 (inactive)
27 | O=C(NCCCN1CCN(c2ccc(F)cc2)CC1)c1cccc(N2CCCC2=O)c1 | 206 (inactive)
28 | CC(C)N1CCC2(CC1)N=C(c1ccc3c(c1)OCO3)CC(c1cc(Cl)ccc1O)N2 (stereo unspecified) | 46 (inactive)
29 | CCn1c(=S)ccc2ccc(OC)cc21 | 139 (inactive)
30 | Cn1c(C(=O)NCCCN2CCN(c3ccccc3F)CC2)cc2c(=O)n(C)c3ccccc3c21 | 5 (inactive)
31 | Cc1cccc(-c2nsc(SCC(=O)Nc3nccs3)n2)c1 | 144 (inactive)
32 | CS(=O)(=O)c1nc(-c2cccs2)cc(C(F)(F)F)n1 | 53 (inactive)
33 | COc1ccccc1NC(=O)c1nc[nH]c1C(=O)Nc1ccccc1OC | 103 (inactive)
34 | Cc1cc(=O)n2nc(N3CCCC(C(=O)NCCCN4CCc5ccccc5C4)C3)sc2n1 (stereo unspecified) | 259 (inactive)
35 | COc1ccc(-c2coc3c(CN4CCCCC4)c(O)c(CN4CCCCC4)c(O)c3c2=O)cc1 | 7 (active)
36 | CCN(CC)CCNC(=O)c1nn(-c2ccc(C)cc2)c(=O)c2c1c1ccccc1n2C | 18 (inactive)
37 | Cc1ccc2c(c1)NC(=O)C(CC(=O)NCCCN1CCN(c3cc(C)ccc3C)CC1)O2 (stereo unspecified) | 113 (inactive)
38 | Cc1ccc(NC(=O)CCNS(=O)(=O)c2ccc3c(c2)oc(=O)n3C)c(C)c1 | 350 (inactive)

Same assay, conditions: LNCaP cell loss, flow cytometry event count, 4 d; event count; at 10 µM; stronger effect = lower value

Row | Compound | cell event count
39 | O=S1(=O)C=C(Sc2nc3ccccc3s2)c2ccccc21 | 44
40 | Cc1ccccc1-c1nc(CN2CCC(C(=O)NCCCN3CCCC3)CC2)c(C)o1 | 65
41 | CN1CCN(CC(=O)Nc2ccc(Cl)cc2Cl)CC1 | 198
42 | O=C(Cc1coc(-c2ccc(F)cc2)n1)N1CCOCC1 | 71.5
43 | CCC(C)NC(=O)c1cn(C)c(=O)c2cc(OC)c(OC)cc12 (stereo unspecified) | 302
44 | COc1cc2c(C(=O)NCCCN3CCN(c4cccc(Cl)c4)CC3)cn(C)c(=O)c2cc1OC | 230
45 | c1ccc(N2CCN(c3nnc(Cc4cccnc4)c4ccccc34)CC2)nc1 | 434
46 | COc1ccc(NC(=O)NCCCN2CCN(c3cc(C)ccc3C)CC2)cc1 | 102
47 | O=C(Cn1cc2c(n1)CCCC2)NCCCN1CCN(c2ccccc2F)CC1 | 102
48 | CCc1ccc(-c2nc(CN3CCCC(C(=O)O)C3)c(C)o2)cc1 (stereo unspecified) | 123
49 | Cc1ccc(C)c(N2CCN(C(=O)CCNC(=O)Cn3ccc4ccccc4c3=O)CC2)c1 | 148
50 | COc1ccc(/C=N/c2nc3ccccc3n2C)cc1OC | 35.5
51 | Cn1c(=O)cc(SCC(=O)NCCCN2CCN(c3ccccc3F)CC2)c2ccccc21 | 210
52 | COC(=O)c1ccccc1S(=O)(=O)N(Cc1cc2cc3c(cc2[nH]c1=O)OCO3)C1CCCCC1 | 103
53 | COc1ccc(N2CCN(CCCNC(=O)C3CCCN(S(=O)(=O)c4cnc[nH]4)C3)CC2)cc1 (stereo unspecified) | 92.5
54 | CN(C(=O)c1ccccn1)c1nnc(-c2cccnc2)s1 | 240
55 | COc1ccc(Cc2n[nH]c(=O)c3ccccc23)cc1OC | 111
56 | Cc1ccc(Oc2ccc(S(=O)(=O)N3CCOCC3)cc2C(N)=O)c(-n2nc3ccccc3n2)c1 | 126
57 | Cc1oc(-c2cccc(Cl)c2)nc1CN1CCCC(C(=O)NCc2ccco2)C1 (stereo unspecified) | 146

Row | Compound | cell event count
58 | O=C(NCCCN1CCN(c2cccc(Cl)c2)CC1)C1CCC(=O)N1Cc1ccccc1Cl (stereo unspecified) | 239
59 | CCN1CCN(CCNC(=O)C2CCN(Cc3nc(-c4ccc(Cl)cc4)oc3C)CC2)CC1 | 378
60 | Cc1ccc(NC(=O)N2CCCN(Cc3ccc(F)cc3)C2)cc1C | 142
61 | O=C(O)C1CCCCC1C(=O)Nc1cnn(Cc2ccccc2)c1 (stereo unspecified) | 66.5
62 | O=C(CCCCCn1c(=O)[nH]c2ccccc2c1=O)NCCCN1CCN(c2ccccc2F)CC1 | 336
63 | N#CC1=C(N)OC2=C(C(=O)CCC2)C1c1ccc(OC(=O)N2CCOCC2)cc1 (stereo unspecified) | 223
64 | O=C(NCC(c1cccnc1)N1CCOCC1)c1cccc(Cl)c1 (stereo unspecified) | 94.5
65 | O=C(NCCCN1CCN(c2ccc(F)cc2)CC1)c1cccc(N2CCCC2=O)c1 | 263
66 | CC(C)N1CCC2(CC1)N=C(c1ccc3c(c1)OCO3)CC(c1cc(Cl)ccc1O)N2 (stereo unspecified) | 43.5
67 | CCn1c(=S)ccc2ccc(OC)cc21 | 118
68 | Cn1c(C(=O)NCCCN2CCN(c3ccccc3F)CC2)cc2c(=O)n(C)c3ccccc3c21 | 170
69 | Cc1cccc(-c2nsc(SCC(=O)Nc3nccs3)n2)c1 | 169
70 | CS(=O)(=O)c1nc(-c2cccs2)cc(C(F)(F)F)n1 | 61
71 | COc1ccccc1NC(=O)c1nc[nH]c1C(=O)Nc1ccccc1OC | 257
72 | Cc1cc(=O)n2nc(N3CCCC(C(=O)NCCCN4CCc5ccccc5C4)C3)sc2n1 (stereo unspecified) | 146
73 | COc1ccc(-c2coc3c(CN4CCCCC4)c(O)c(CN4CCCCC4)c(O)c3c2=O)cc1 | 63
74 | CCN(CC)CCNC(=O)c1nn(-c2ccc(C)cc2)c(=O)c2c1c1ccccc1n2C | 136
75 | Cc1ccc2c(c1)NC(=O)C(CC(=O)NCCCN1CCN(c3cc(C)ccc3C)CC1)O2 (stereo unspecified) | 152
76 | Cc1ccc(NC(=O)CCNS(=O)(=O)c2ccc3c(c2)oc(=O)n3C)c(C)c1 | 129
